Experimental findings from PubChem BioAssay (NCATS) are described below.

In test [1] the target is Cytochrome P450 3A4 (Homo sapiens) (UniProt P08684). As to the kind of experiment: qHTS Assay for Inhibitors and Substrates of Cytochrome P450 3A4 (AID 884). Also: % is scaled to controls: 0 for no effect and ±100 for the full control effect; nearly all actives have a fitted effect of over 50% in size. The essentials:
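20 nM human CYP3A4 with 25 uM Luciferin-PPXE (at KM) in 200 mM KPO4, preincubated 10 min with compound; NADPH regeneration started a 60 min RT reaction. Luciferin detected by luminescence, normalized to 57 uM ketoconazole as full inhibition.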
For orientation: Quantitative high-throughput screening tests each substance at several concentrations.

A short description of test [2]: Confirmation and Secondary Assay for Modulators of Hemoglobin Beta Chain Splicing at IVS2 654 locus (AID 910).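 Also: HeLa cells stably carrying EGFP split by mutant beta-globin IVS2-654 intron; per-well total GFP intensity by laser scanning cytometry after 2-day treatment; % of control where 0% means no effect.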 The essentials: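 Readout: per-well total peak green fluorescence (488 nm ex, 500–520 nm em) from objects 5–250 µm, reflecting correct splicing of an EGFP-654 reporter. Compounds were applied for 2 days at 37 °C to overnight-plated HeLa EGFP-654 cells; controls were DMSO and 500 nM IVS2-654 PNA.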

Test [3] in a line: Confirmation and Secondary Assay for Modulators of Hemoglobin Beta Chain Splicing at IVS2 705 locus (AID 930).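 Also: HeLa cells stably expressing the EGFP-705 splicing reporter; GFP fluorescence per well restored by corrected splicing of the IVS2-705 intron in EGFP; % of control where 0% means no effect.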 The essentials: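 HeLa EGFP-705 reporter; 500 cells/well, o/n 37C 5% CO2; cpd 2 d; 488 ex/500-520 em laser scan; total peak GFP intensity/well. Ref: 500 nM […] antisense PNA.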
A short description of test [4]: qHTS Assay for Lipid Storage Modulators (AID 1519; calls by dose curve). The settings on record: Drosophila S3 cells, BODIPY lipid droplet/cell ratio, laser cytometry, cells loaded with oleic acid. The essentials:
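Cells seeded at 5,000 per well were treated with compounds over a concentration series and loaded with oleic acid (400 uM, as added). Lipid droplet fluorescence (488 nm excitation, 500-530 nm channel) was read by laser-scanning cytometry and normalized to 20 uM Triacsin C.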

The target in test [5] is Ubiquitin carboxyl-terminal hydrolase 1 (Homo sapiens) (UniProt O94782). As to the kind of experiment: Inhibitors of USP1/UAF1: Pilot qHTS (AID 504865). Also: nearly all actives have a fitted effect of over 35% in size. Also: potency is read from the fitted curve at half-maximal effect. The essentials:
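Kinetic fluorescence assay: 1nM USP1/UAF1, 15 min compound preincubation, then 150nM Ub-Rho; 480/540 nm.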

A short description of test [6]: qHTS profiling for inhibitors of Plasmodium falciparum proliferation (AID 504749).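 Also: 0% = DMSO vehicle and full inhibition = artemisinin control; nearly all actives have a fitted effect of over 60% in size.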 To be noted: P. falciparum in erythrocytes, SYBR Green DNA, 72 h, at 28.7 µM (top of the series). The essentials:
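Three-day growth assay of blood-stage parasites in erythrocytes (0.3% parasitemia, 2.5% hematocrit) at 37 C, 5% CO2, quantified by SYBR Green DNA staining after overnight detergent lysis.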

In test [7] the target is Lysosomal acid glucosylceramidase (Homo sapiens) (UniProt P04062). The test is described as follows: Glucocerebrosidase-p2 (AID 348; in the data active = potency below about 10 µM; also: potency is read from the fitted curve at half-maximal effect). The settings on record: purified GBA, blue fluorogenic substrate, 40 min. The essentials:
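Compounds titrated from 0.6 nM upwards against 0.2 nM enzyme in pH 5.9 citric acid/KH2PO4, taurocholate, tween-20; blue fluorogenic substrate 80 uM, 40 min room temperature, stopped and read Ex 365/Em 440 for AC50.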

A short description of test [8]: AP1 Signaling Pathway (AID 357; active = well fitted curve in either direction with a large enough effect, not every such curve was filed as active; also: % is scaled to controls: 0 for no effect and ±100 for the full control effect). To be noted: ME-180 AP-1-bla reporter, EGF-induced, beta-lactamase ratio, 5 h. The essentials:
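AP-1-bla ME-180 cells with beta-lactamase reporter under AP-1 response element, stimulated with EC50 EGF; compounds titrated, 5 hours at 37 degrees Celsius. CCF4 read at 460/530 nm ratio; positive and negative modulators judged by AC50.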

For test [9], the target named is Mitogen-activated protein kinase 10 (Mus musculus) (UniProt Q61831). The test is described as follows: JNK3 AlphaScreen Assay (AID 530; active = well fitted curve in either direction with a large enough effect, not every such curve was filed as active;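 also: kinase came from lysate of stimulated human HepG2 cells; signal reports phosphorylation of biotinylated GST-cJun 1-79 at Ser73 with 10 µM ATP; % is scaled to controls: 0 for no effect and ±100 for the full control effect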). The procedure, abridged: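 Room-temperature AlphaScreen kinase assay; pre-activated HepG2 lysate as JNK3 source, biotin-GST-cJun(1-79) substrate, 10 uM ATP, compound 15 min preincubation.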
Background: Bead proximity is the source of the signal in Alpha formats.

The target in test [10] is 3',5'-cyclic-AMP phosphodiesterase 4B (Homo sapiens) (UniProt Q07343). The test is described as follows: qHTS Assay for Inhibitors of PDE-IV (AID 607; active = well fitted activation curve with a large enough effect in the main read-out, with a control signal flat, not every such curve was filed as active; also: % of control where 0% means no effect). The essentials:
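Live HEK293 cells with a modified cyclic nucleotide-gated (CNG) channel report intracellular cAMP via membrane-potential dye fluorescence (ex 535/em 590 nm). Endogenous PDE-IV was targeted. Compounds were tested at up to 22.9 uM final; RO 20-1724 100 uM served as control.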

Test [11] can be described thus: NFAT Signaling Pathway (AID 444; active = well fitted curve in either direction with a large enough effect, not every such curve was filed as active;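 also: carbachol stimulus at about its EC50 of 1 µM final; % is scaled to controls: 0 for no effect and ±100 for the full control effect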). To be noted: Jurkat NFAT-bla M1, carbachol, beta-lactamase ratio, 5 h; at 7.69 µM (top of the series) unless noted. The procedure, abridged: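 Read-out: CCF4 FRET ratio (460 nm/530 nm) after 1 h RT dye loading, used for %activity and AC50 from titration series. Cells: Jurkat NFAT-β-lactamase/M1 line, treated with compound plus 1 uM carbachol for 5 h, 37 °C.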

Test [12] in a line: Stat Signaling Pathway (AID 446; active = well fitted curve in either direction with a large enough effect, not every such curve was filed as active;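 also: ME-180 cervical cancer cells given 40 pM IL-6 alongside compound; SIE-controlled beta-lactamase reporter measured as 460/530 nm FRET emission ratio; % is scaled to controls: 0 for no effect and ±100 for the full control effect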). The settings on record: ME-180 (cervical carcinoma) SIE beta-lactamase reporter, IL-6 stimulated, 5 h; at 7.69 µM (top of the series) unless noted. The procedure, abridged:
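IL-6/STAT signaling read in ME-180 cells via an SIE beta-lactamase reporter. Stimulus was 40 pM IL-6 (its AC50) for 5 hrs, so both activation and inhibition register.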

In test [13] the target is Glucocorticoid receptor (Homo sapiens) (UniProt P04150). As to the kind of experiment: GR-GFP Redistribution (AID 450;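 active = compounds whose dose series gives a full or clear partial fitted curve of increased nuclear translocation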; also: potency is read from the fitted curve at half-maximal effect). To be noted: U2OS GR-GFP nuclear translocation, laser cytometry, 2 h.
Glucocorticoid receptor (Homo sapiens), sequence (P04150 whole entry, looked up): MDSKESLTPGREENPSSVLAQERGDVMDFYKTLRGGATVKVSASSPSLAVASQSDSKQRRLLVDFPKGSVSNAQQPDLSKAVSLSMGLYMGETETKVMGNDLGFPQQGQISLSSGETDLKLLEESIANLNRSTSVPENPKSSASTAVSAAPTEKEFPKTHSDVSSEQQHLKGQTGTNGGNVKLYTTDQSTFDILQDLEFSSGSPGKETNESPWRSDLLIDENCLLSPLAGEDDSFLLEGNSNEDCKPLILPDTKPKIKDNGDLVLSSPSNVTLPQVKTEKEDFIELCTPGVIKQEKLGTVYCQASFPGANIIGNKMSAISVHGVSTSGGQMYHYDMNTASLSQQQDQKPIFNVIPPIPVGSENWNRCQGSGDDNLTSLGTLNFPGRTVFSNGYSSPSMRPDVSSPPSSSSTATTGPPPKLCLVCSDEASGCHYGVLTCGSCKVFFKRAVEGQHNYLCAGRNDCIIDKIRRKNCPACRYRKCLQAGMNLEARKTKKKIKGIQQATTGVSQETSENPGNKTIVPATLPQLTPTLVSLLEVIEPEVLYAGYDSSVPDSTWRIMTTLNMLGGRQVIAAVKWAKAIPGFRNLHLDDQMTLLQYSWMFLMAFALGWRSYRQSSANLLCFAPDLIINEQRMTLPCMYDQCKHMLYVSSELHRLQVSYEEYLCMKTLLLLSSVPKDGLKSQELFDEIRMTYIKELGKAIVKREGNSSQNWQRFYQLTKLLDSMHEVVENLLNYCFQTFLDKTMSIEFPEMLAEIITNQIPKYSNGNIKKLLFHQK
The target is the same in test [14]. As to the kind of experiment: GR-EFC Redistribution (AID 451; calls by dose curve; also: potency is read from the fitted curve at half-maximal effect). The settings on record: CHO-K1 GR-EFC translocation, beta-gal luminescence, 2 h. The procedure, abridged:
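Translocation of GR-ED fusion to nuclear EA restores b-gal, read by luminescence after 1 h room-temperature detection. Engineered CHO-K1 biosensor cells, 1,000/well, exposed 2 h at 37 C to titrations up to 46 uM final.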

Test [15] concerns the target Dual specificity protein kinase CLK4 (Homo sapiens) (UniProt Q9HAZ1). The test is described as follows: qHTS Assay for Inhibitors of CDC-like Kinase 4 (ADP-FP Assay) (AID 1795).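 Also: recombinant human CLK4 phosphorylating RS repeat peptide at 1 µM ATP; % is scaled to controls: 0 for no effect and ±100 for the full control effect; nearly all actives have a fitted effect of over 60% in size.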 The procedure, abridged:
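Inhibition of ADP formation by 6.25 nM Clk4 is measured using 1 uM ATP and 100 uM RS repeat peptide over one hour. Produced ADP displaces a fluorescent tracer from antibody, lowering polarization.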

Where [16] appears, read: measured here: cell count channel max response.
[17] abbreviates: measured here: lipid channel max response.

“And” between values parts separate entries of the source, which are not always exact repeats. Identical values can stand only once. Records with an inconclusive call do not appear. The source made the active and inactive calls. Unless noted, calls follow the shape of the dose curve; as a rule, active = well fitted curve in the direction sought with a large enough effect; inconclusive = small, poorly fitted or top-dose-only effect, or another doubt; inactive = no such curve, though single readings can be large; an effect the other way counts as inactive or inconclusive.

3',5'-cyclic-AMP phosphodiesterase 4B (Homo sapiens), sequence (Q07343 whole entry, looked up): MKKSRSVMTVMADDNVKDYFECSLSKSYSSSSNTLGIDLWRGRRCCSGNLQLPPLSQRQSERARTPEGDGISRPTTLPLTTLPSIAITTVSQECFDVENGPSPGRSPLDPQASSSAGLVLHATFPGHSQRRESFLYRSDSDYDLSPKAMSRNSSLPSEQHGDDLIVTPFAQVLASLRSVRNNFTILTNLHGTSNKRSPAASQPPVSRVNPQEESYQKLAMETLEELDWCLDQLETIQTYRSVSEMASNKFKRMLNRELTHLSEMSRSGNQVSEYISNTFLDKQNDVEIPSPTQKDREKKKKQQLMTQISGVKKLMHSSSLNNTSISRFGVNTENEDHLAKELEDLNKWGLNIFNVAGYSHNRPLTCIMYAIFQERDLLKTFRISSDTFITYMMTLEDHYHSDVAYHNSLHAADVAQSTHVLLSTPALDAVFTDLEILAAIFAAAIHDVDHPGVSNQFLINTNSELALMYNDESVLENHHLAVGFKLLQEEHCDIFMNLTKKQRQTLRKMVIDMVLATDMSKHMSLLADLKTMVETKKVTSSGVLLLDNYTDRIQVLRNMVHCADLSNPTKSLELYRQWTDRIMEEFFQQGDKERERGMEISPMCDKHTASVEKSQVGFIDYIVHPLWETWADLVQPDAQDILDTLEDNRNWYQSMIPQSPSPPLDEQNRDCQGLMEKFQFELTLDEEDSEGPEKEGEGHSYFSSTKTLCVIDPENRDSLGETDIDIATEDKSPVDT
Ubiquitin carboxyl-terminal hydrolase 1 (Homo sapiens), sequence (O94782 whole entry, looked up): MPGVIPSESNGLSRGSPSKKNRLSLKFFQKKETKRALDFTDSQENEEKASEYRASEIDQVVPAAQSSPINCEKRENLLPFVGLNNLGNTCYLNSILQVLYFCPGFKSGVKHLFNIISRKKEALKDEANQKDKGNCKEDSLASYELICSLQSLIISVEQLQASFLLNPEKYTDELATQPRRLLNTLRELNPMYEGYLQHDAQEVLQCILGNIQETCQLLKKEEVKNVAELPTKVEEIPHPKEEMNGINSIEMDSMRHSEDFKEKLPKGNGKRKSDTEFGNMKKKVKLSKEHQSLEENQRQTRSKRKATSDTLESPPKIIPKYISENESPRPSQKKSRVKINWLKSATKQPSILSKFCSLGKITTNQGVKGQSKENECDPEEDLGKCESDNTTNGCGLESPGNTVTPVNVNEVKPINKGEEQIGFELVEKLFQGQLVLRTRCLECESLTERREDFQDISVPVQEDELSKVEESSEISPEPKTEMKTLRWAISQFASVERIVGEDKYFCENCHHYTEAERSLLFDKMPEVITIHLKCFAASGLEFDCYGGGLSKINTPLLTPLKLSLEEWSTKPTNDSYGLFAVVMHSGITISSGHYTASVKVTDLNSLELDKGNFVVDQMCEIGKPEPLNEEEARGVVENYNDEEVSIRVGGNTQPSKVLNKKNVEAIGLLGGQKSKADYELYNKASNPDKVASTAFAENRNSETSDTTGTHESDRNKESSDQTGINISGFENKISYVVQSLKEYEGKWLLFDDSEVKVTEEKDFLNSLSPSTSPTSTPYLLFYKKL
Lysosomal acid glucosylceramidase (Homo sapiens), sequence (P04062 whole entry, looked up): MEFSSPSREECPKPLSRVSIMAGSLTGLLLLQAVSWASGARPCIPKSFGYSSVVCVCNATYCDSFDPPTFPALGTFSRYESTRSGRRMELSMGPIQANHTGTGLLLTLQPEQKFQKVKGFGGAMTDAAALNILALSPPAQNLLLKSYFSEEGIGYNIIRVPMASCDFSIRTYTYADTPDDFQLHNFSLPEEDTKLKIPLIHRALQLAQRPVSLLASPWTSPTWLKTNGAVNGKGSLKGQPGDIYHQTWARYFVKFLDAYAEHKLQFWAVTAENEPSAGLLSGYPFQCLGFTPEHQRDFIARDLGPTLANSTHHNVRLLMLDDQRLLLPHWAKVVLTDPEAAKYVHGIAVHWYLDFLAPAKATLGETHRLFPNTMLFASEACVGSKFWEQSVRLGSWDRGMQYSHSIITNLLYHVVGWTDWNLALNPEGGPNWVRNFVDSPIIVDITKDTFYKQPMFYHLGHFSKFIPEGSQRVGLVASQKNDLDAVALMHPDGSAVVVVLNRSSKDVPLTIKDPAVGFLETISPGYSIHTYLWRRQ
Cytochrome P450 3A4 (Homo sapiens), sequence (P08684 whole entry, looked up): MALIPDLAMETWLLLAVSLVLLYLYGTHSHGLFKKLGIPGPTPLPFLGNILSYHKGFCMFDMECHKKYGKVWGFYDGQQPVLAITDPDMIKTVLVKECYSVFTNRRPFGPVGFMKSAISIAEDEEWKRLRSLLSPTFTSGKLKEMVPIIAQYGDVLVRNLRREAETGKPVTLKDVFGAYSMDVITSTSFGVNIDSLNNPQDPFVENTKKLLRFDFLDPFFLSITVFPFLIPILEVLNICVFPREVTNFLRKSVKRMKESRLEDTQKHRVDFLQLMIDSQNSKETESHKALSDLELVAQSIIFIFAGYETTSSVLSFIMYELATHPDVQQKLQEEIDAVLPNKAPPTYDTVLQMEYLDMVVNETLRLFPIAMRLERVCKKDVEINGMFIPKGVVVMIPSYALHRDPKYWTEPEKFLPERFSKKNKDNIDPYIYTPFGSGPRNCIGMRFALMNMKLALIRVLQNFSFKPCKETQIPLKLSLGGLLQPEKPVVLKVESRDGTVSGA
Dual specificity protein kinase CLK4 (Homo sapiens), sequence (Q9HAZ1 whole entry, looked up): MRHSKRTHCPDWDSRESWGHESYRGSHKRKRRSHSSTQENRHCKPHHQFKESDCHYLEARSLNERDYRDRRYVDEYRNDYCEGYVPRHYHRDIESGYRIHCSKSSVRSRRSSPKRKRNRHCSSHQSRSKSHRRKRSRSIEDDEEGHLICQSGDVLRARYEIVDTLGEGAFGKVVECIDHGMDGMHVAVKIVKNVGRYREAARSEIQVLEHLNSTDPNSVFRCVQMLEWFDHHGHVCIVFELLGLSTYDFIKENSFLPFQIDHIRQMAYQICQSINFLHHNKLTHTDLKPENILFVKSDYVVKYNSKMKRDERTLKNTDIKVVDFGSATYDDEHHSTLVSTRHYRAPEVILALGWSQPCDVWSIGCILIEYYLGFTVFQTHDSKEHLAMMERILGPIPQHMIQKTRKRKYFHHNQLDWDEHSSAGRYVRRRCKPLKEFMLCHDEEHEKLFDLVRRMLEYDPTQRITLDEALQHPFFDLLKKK

With `O=C(Cc1cccs1)NC1C(=O)N2C(C(=O)[O-])=C(C[n+]3ccccc3)CSC12` (stereo not given), the Potency result in test [1] and in test [2] was “inactive” in each case. Besides, in [3], the outcome was inactive. For the same molecule, the activity change, negative = inhibition in [4] (at 57.5 µM (top of the series)) is 7.61% (inactive). The max response in test [4] (setting [16]) came out at 18%; in test [4] (setting [17]) it was 28.7%. For the same molecule, the Potency in test [5] is 79.4 µM (active). The activity, negative = inhibition in [6] (parasite line A) was 4.33% (inactive); in test [6] (parasite line B) it was -24.5% (inactive).
Regarding `C#C[C@]1(O)CCC2C3CCC4=C(CCC(=O)C4)C3CC[C@@]21C` (stereo not given in full), the Potency result in test [2] and in test [5] was “inactive” each time. Besides, the result in [3] was inactive. The activity change, negative = inhibition in test [4] (at 57.5 µM (top of the series)) is 7.93% (inactive). Moreover, the max response was -6.89% in test [4] (setting [16]) and 3.32% in test [4] (setting [17]).
On to `CN1[C@@H]2CC[C@H]1CC(OC(=O)[C@@H](O)c1ccccc1)C2` (stereo not given in full), for which the Potency in test [7] was > 11.4 µM (inactive). The activity change, negative = inhibition in test [8] (at 7.69 µM (top of the series)) is 9.45% (inactive); in [8] (at 17.2 µM (top of the series)), -8.08% (inactive); in test [8] (at 38 µM (top of the series)) it was -8.54% (inactive); in test [4] (at 25.7 µM (top of the series)) it was 2.61% (inactive). In addition, the Potency entry in test [9], in test [10] and in test [5] was “inactive” each time. The max response in test [4] (setting [16]) worked out at 4.94%; in [4] (setting [17]) it was 8.69%. Moreover, the activity, negative = inhibition in test [6] (parasite line A) was -3.65% (inactive) and -0.465% (inactive); in [6] (parasite line B) it was 7.89% (inactive) and -12.1% (inactive).
Turning to `COCCn1c(=O)c(C)nc2cnc(Nc3ccccc3)nc21`, the figures for the Potency in test [7], in test [13] and in [14] were > 11.4 µM (inactive), > 9.22 µM (inactive) and > 46 µM (inactive), respectively. The activity change, negative = inhibition in [8] (at 7.69 µM (top of the series) unless noted) is -18.1% (inactive); in [11], 15.1% (inactive); in test [4] (at 57.5 µM (top of the series)) it was -1.55% (inactive). For the same molecule, in [12], the activity, negative = inhibition is 3.38% (inactive). The Potency result in [9], in [10], in [15] and in test [5] was “inactive” throughout. Further, the max response in test [4] (setting [16]) was -5.32%; in [4] (setting [17]), -10.4%.
